# Measurements from ChEMBL document CHEMBL3988442, “University of Dundee, Small-Polar-MMV Screening Library” (2021).
# The whole screen tested about 38,000 compounds, of which about 1,200 (3.2%) showed an effect of 50% or more. The median lay at about -58%. This is one part of a sample in which strong results are shown more often than they occur.
# Tested on: Plasmodium falciparum
# Assay: Calibr Malaria Delayed Death Assay SOP
# Type: functional, organism-based
# Set-up: scale not given: in the data most compounds retested in dose-response had high values
# Settings: concentration 4.99e-06 (unit not given; other assays of the set use mol/L)
row,SMILES,Percent Effect
1,Cc1nc(C)c(C(=O)N2CCN(CCOc3ccccc3C)CC2)o1,-41.56%
2,Cc1ccc2[nH]c(-c3cn(C4CCNCC4)nn3)nc2c1C,85.1%
3,COc1ccc(CN2C[C@@H](CN(C)CCO)[C@@H](CO)C2)cc1Cl,-13.19%
4,COCCCC1CCN([C@@H]2c3ccccc3C3(CCNCC3)[C@H]2O)CC1,36.42%
5,CCOC1CC2(CCN(CCO)CC2)c2ccc(C)cc21 (centres undefined),16.18%
6,Cc1ncc(CNCCO)c2cc(C(=O)c3ccc(Br)cc3)oc12.Cl,88.87%
7,CCN(CC)S(=O)(=O)NC1CCCc2nc(-c3ccccc3)ncc21 (centres undefined),-18.05%
8,Cn1cc(C2=CCN(CCCOc3ccc(C(N)=O)cc3)CC2)cn1,-65.42%
9,CCCc1cnc(C)nc1N1CCC(Cc2ccc(CO)cc2)C1 (centres undefined),-3.438%
10,O=C(NC[C@H]1OC[C@@H](NC2CCC2)[C@@H]1O)Nc1ccccc1,-143.1%
11,CN(CCO)CC1COCCN1C(=O)C1(c2cccs2)CCCC1.O=CO (centres undefined),45.51%
12,Cc1cnccc1CN1CC[C@H](Oc2cccc(F)c2)[C@@](C)(O)C1,79.24%
13,O=C(NCCc1nnc2n1CCC2)NC1(c2cccc(F)c2)CC1,-62.64%
14,FC1(F)CCN(Cc2ccccn2)CC12CCN(c1cnccn1)C2.O=C(O)C(F)(F)F.O=C(O)C(F)(F)F.O=C(O)C(F)(F)F (centres undefined),16.91%
15,Cc1ccnc(N2CCN(C[C@]3(O)CCCN4CCCC[C@@H]43)CC2)c1,7.79%
16,O=C(c1ccc(Cn2cccc2)cc1)N1CCN(CCO)CC1,-124.1%
17,Cc1cccc(C2(NCCCS(C)(=O)=O)CCCC2)c1,88.41%
18,CCOc1ccc2nc(CN3CCC(CN)C3)ccc2c1 (centres undefined),85.08%
19,CCOCc1nc2c(c(NC(CC)c3cccnc3)n1)CCNCC2 (centres undefined),-63.2%
20,CS(=O)(=O)N1CCOCC2(CCN(Cc3ccoc3)CC2)C1.O=C(O)C(F)(F)F,-77.45%
21,CC1CCN(CCCNS(=O)(=O)c2cc(F)cc(F)c2)CC1.Cl,61.9%
22,Cl.Nc1cccnc1N1CCCCCC1,-85.39%
23,CN(C)CCNC(=O)C1Cc2nc(-c3ccsc3)sc2N1CC1CC1.O=C(O)C(F)(F)F (centres undefined),9.733%
24,COCC(O)CN(C)c1ccnc2cc(F)ccc12 (centres undefined),-53.9%
25,CCC(O)(CNCc1ccncc1)c1ccc(Br)cc1 (centres undefined),3.807%
26,O=C1CC(c2ccncc2)c2c(sc3c2CCCC3)N1 (centres undefined),55.71%

row,SMILES,Percent Effect
1,CC(C)N1CCCCC1CCn1cnc2cc(C(F)(F)F)ccc2c1=O (centres undefined),-97.47%
2,Cc1nc2c(c(NCc3cc4ccccc4s3)n1)CCNCC2,89.06%
3,Cc1nc(CN2CCCC(NCCc3ccccc3Cl)C2)no1 (centres undefined),81.78%
4,COC(=O)CC(c1ccc(O)c(Cl)c1)c1oc(C)cc(=O)c1O (centres undefined),-28.31%
5,Cc1noc(C)c1CCC(=O)N1CCCCC1CNS(C)(=O)=O (centres undefined),-22.15%
6,Cc1noc(C)c1CS(=O)(=O)CC(=O)N1CCc2sccc2C1,-29.06%
7,Cc1ccccc1-c1noc(CN2CCn3c(nnc3C3CC3)C2)n1,50.31%
8,CNC(=O)c1cn2cc(-c3cccc(Cl)c3)n(CC3CC3)c(=O)c2n1,19.26%
9,CC(C)c1nnc(CN2CC(n3cccn3)Cc3ccccc32)o1 (centres undefined),-227.8%
10,CNS(=O)(=O)c1cccc(C(C)NCc2ccccc2OC)c1 (centres undefined),86.21%
11,CC(C)N(CC(N)=O)C(=O)c1cnc(-c2ccc3c(c2)OCO3)s1,-184.6%
12,O=C(NC(CN1CCCC1)c1ccccc1)c1c(O)cc(F)cc1F (centres undefined),-93.48%
13,CCc1ccc2nc(NCC(O)CO)cc(C)c2c1 (centres undefined),-100%
14,Cc1n[nH]cc1CNCC1(c2ccccc2Cl)CCOCC1,55.9%
15,CCN(CC)CCCNCC1CCOC(C)(C)C1 (centres undefined),-55.61%
16,CCOc1ccc(CN2CCN(C(=O)c3cc(C4CC4)[nH]n3)CC2)cc1,-17.17%
17,COc1ccccc1S(=O)(=O)Nc1cnc(O)cc1C,-22.04%
18,C[C@]1(O)CN(Cc2cscn2)CC[C@@H]1Oc1cccc(F)c1,-10.93%
19,CN(C)S(=O)(=O)N1C[C@@H]2COC[C@]2(COc2ccccn2)C1.O=C(O)C(F)(F)F,-16.81%
20,Cc1cc(C(=O)N2CCn3cc(CN4CCCCC4)nc3C2)no1,-18.56%
21,COCCN1C[C@H]2[C@@H](C1)N(Cc1cnn(C)c1)CC[C@H]2OC.O=C(O)C(F)(F)F.O=C(O)C(F)(F)F,-59.33%
22,COCCc1noc(C2CCCN(c3nc(N)nc4c3CCCC4)C2)n1 (centres undefined),-100.3%
23,Cc1nn(CC(=O)N2CCC3(CN(C)C(=O)O3)C2)c(=O)c2ccccc12 (centres undefined),-0.9093%
24,Cc1cc(C)n2c(CCCNS(=O)(=O)c3cccs3)nnc2n1,-65.33%
25,CNS(=O)(=O)CC(=O)N(Cc1c(F)cccc1Cl)C1CC1,-68.94%
26,COc1cccc(CN2CCCC2Cn2nc(C)nc2C)c1 (centres undefined),-44.63%

row,SMILES,Percent Effect
1,O=S(=O)(Cc1cccc(F)c1)NCC(O)Cc1ccccc1 (centres undefined),-87.6%
2,O=C(O)c1cc(-c2ccn(CC3CC3)n2)n2ccccc12,-79.58%
3,Cc1cc(C)c(Cn2cncn2)cc1CN1CC[C@H]2CC[C@@H](C1)N2,12.41%
4,COCC[C@]1(O)CCN(c2ncc(Cl)cc2F)C[C@H]1C,-23.85%
5,CC(C)COCCCNC(=O)c1cccnc1N1CCOCC1,-144.5%
6,O=C(Nc1cn[nH]c1)N1CCN(CCSc2ccccc2)CC1,-6.157%
7,NC(=O)CCNCc1c(Cl)cccc1N1CCCC1,65.52%
8,O=C(O)C(F)(F)F.O=C(O)C(F)(F)F.c1ccc(CCN2CCn3cc(Cn4cccn4)nc3C2)cc1,7.27%
9,O=C(CN1CCCC(Cn2cncn2)C1)NCCc1cccs1 (centres undefined),-76.44%
10,CCc1nnc2n1CCN(C(=O)C1CCC(n3cccc3)CC1)C2 (centres undefined),-12.54%
11,Cc1cc(F)ccc1S(=O)(=O)NCC(O)c1cccn1C (centres undefined),-27.19%
12,Cc1n[nH]c(SCCNC2CCN(c3nc4ccccc4s3)CC2)n1,-208.3%
13,O=C(c1ccc(-c2ccoc2)nc1)N1CCCN(C2CCCCC2)CC1,-100.8%
14,CCOCC(O)CN1CCN(C(=O)Cc2ccccc2Cl)CC1 (centres undefined),-127.6%
15,Cc1cc(C)c2cc(CNC(C)C)c3nn(C)c(=O)n3c2c1,20.42%
16,c1cnc(NCc2noc3c2CN(c2cnccn2)CC3)nc1,-103.6%
17,COc1cccc(CNc2nnc(C(C)(C)C)o2)c1OC,-115.2%
18,Cc1nn(C)c(Oc2ccc(Cl)cc2)c1CN1CCC(CN)C1 (centres undefined),92.45%
19,COCC1(Nc2nc(C)nc3c2cnn3C)CCCC1,-148.5%
20,Nc1nc2c(c(N3CCC(CN4CCCC4=O)CC3)n1)CCNCC2,-195.3%
21,Cc1cc(C(=O)N2CC(O)CO2)c2cccc(C)c2n1 (centres undefined),-103.4%
22,COc1ccc(NC(=O)CCN2CC=C(c3cnn(C)c3)CC2)c(C)c1,-34.98%
23,COc1ccc(Cn2cc(C(=O)N(C)Cc3ccon3)nn2)cc1,-118.5%
24,Cn1c(CN2CCCCC2)cc(=O)c(O)c1CN1CCCCC1,81.24%
25,O=C(c1cccc(Cl)c1Cl)N1CCN(CC(O)Cn2cccn2)CC1 (centres undefined),-16.31%
26,Cc1nc2c(c(NC3CC3)n1)CCN(C(=O)CCc1cccnc1)CC2,-33.43%

row,SMILES,Percent Effect
1,O=C(CCNCc1cccc(O)c1)N1CCc2sccc2C1,50.25%
2,CC(=O)N1CCO[C@@H]2CN(Cc3cccc(Cl)c3)C[C@@H]2C1.O=C(O)C(F)(F)F,-40.86%
3,CCCNc1ccc(C(=O)NCCc2ccc(Cl)cc2)cn1,-35.94%
4,CCOCC(=O)Nc1cccnc1-n1ccnc1C,-153.7%
5,Cc1c(C)n(Cc2ccccn2)c2nc3c(c(N)c12)CCCCC3,22.61%
6,COc1cc(C(=O)NS(=O)(=O)c2cc(Cl)sc2Cl)ccc1OC(F)F,-57.9%
7,CCc1nc2c(c(C)c(C)n2Cc2cccnc2)c(N)c1C,18.39%
8,N#CC1COCCN1C(=O)c1ccc2cc[nH]c2c1 (centres undefined),-76.07%
9,Cc1ncncc1C(=O)N1CCCC(c2[nH]ncc2S(C)(=O)=O)C1 (centres undefined),-131.2%
10,CNC(=O)CN(C)CC1(c2ccc(Br)cc2)CC1,20.85%
11,NC(=O)CCNC(=O)NCC1(c2ccccc2Cl)CCC1,-18.8%
12,CCn1cc(NC(=O)NCC(C)N(C)C)cn1 (centres undefined),-90.57%
13,Cc1cnn(CC2CN(Cc3nc(-c4ccco4)no3)CCO2)c1 (centres undefined),-38.17%
14,Cc1nn(C2CCS(=O)(=O)C2)c(O)c1Cc1ccccc1Cl (centres undefined),-17.18%
15,COCCN1CCN(Cc2c(C)noc2C)Cc2ccc(C)nc21.O=C(O)C(F)(F)F.O=C(O)C(F)(F)F,-62.13%
16,O=C1CC(N2CCN(c3ccc(F)cc3)CC2)C(=O)N1Cc1cccs1 (centres undefined),-39.99%
17,COc1ccccc1C(=O)Nc1nc2c(s1)CN(S(=O)(=O)C1CC1)CC2,-86.55%
18,Fc1ccc(C2(CNC3=NCCN3)CCCC2)cc1.I,83.26%
19,CC(Cn1cccn1)NCc1nc(-c2cccs2)no1 (centres undefined),-237.8%
20,CCC(NC(=O)CCCN1CCCCC1)c1cn2cccnc2n1 (centres undefined),-61.92%
21,CN1CCCC(CNC(=O)CN(C)S(=O)(=O)c2cccnc2)C1 (centres undefined),-82.06%
22,O=C(Cn1nc(Br)nc1Br)N1CCCCC1,-129.7%
23,CCN(CC)CC1CN(Cc2nccs2)Cc2nccn2C1.O=C(O)C(F)(F)F.O=C(O)C(F)(F)F (centres undefined),18.43%
24,COC(C)(CNS(=O)(=O)c1cn(C)cn1)c1ccccc1F (centres undefined),-43.86%
25,CN(Cc1cc(Br)cs1)Cc1nnsc1Cl,-124.6%
26,CN1CCC(NCC(O)c2cccc(OCc3ccccc3)c2)CC1 (centres undefined),90.23%
